PubChem BioAssay AID1817 (Sanford-Burnham Center for Chemical Genomics, 2009)
The campaign covered roughly 290,000 compounds. About 50 (0.02%) were called active.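 How the source made its calls: active means displacement of at least 50% at 20 µM, with a fluorescence ratio check between 0.3 and a set limit; inactive means the rest.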 The full list was thinned out, with actives kept by preference. Results with a measured potency or affinity are listed apart.

These molecules were tested against E3 ubiquitin-protein ligase SIAH1 (Homo sapiens) (UniProt Q8IUQ4) (assay: blockers of Siah-1 interaction with plectin peptide – biochemical, fluorescence polarization, rhodamine-plectin, uHTS, primary screen (AID 1817;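 further: plate controls were Siah plus tracer with DMSO for no effect and tracer alone without Siah for full effect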)). Conditions: Siah-1 / rhodamine-plectin peptide fluorescence polarization; at 20 µM; hits give high values.
E3 ubiquitin-protein ligase SIAH1 (Homo sapiens), sequence (Q8IUQ4 whole entry, looked up): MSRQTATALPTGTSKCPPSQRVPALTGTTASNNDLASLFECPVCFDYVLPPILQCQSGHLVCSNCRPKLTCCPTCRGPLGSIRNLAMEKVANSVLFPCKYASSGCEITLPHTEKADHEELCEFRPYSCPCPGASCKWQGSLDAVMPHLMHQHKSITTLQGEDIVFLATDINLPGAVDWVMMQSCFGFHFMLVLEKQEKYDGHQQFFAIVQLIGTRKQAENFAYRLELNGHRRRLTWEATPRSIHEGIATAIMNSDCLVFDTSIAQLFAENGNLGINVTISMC

| Structure (SMILES) | displacement |
| --- | --- |
| Cc1ccc(N2C(=O)NC(=O)/C(=C\C=C\c3ccco3)C2=O)cc1 | 12.1% (inactive) |
| CCOC(=O)c1c(NS(=O)(=O)c2ccccc2)n(CCCOC)c2nc3ccccc3nc12 | 67% (active) |
| Cc1cc(C=O)c(C)n1C1CCCCC1 | 2.7% (inactive) |
| CCCCCn1c(NC(=O)c2ccco2)c(C(=O)OCC)c2nc3ccccc3nc21 | 64.6% (active) |
| O=C(O)C1C2CCC(O2)C1C(=O)Nc1ccc(F)c(F)c1 (stereo not given) | 10.6% (inactive) |
| CC(C)c1ccc(N2C(=O)NC(=O)/C(=C/C=C/c3ccco3)C2=O)cc1 | 51.8% (active) |
| CC(C)c1ccc(N2C(=O)NC(=O)/C(=C\C=C\c3ccco3)C2=O)cc1 | 14.6% (inactive) |
| COc1ccc(NC(=O)N2CCC3(CC2)OCCO3)cc1 | -2.3% (inactive) |
| C=C1C(=O)O[C@@H]2C[C@@H](C)[C@H]3C=CC(=O)[C@]3(O)C[C@@H]12 | 51.6% (active) |
| COCCCn1c(N)c(C(=O)OCCOC)c2nc3ccccc3nc21 | 2.9% (inactive) |
| CCCCn1c(NS(=O)(=O)c2ccc(C)cc2)c(C(=O)OCC)c2nc3ccccc3nc21 | 34.7% (inactive) |
| Cc1ccccc1-n1c(O)c(/C=N/N2CCOCC2)c(=O)[nH]c1=S | 2.7% (inactive) |
| CCCCn1c(NC(=O)c2ccco2)c(C(=O)OCC)c2nc3ccccc3nc21 | 4.9% (inactive) |
| CCCC12CN3CCN(C1)CC(CCC)(C3)C2=O | 8.2% (inactive) |
| C=C1C(=O)O[C@@H]2C[C@@H](C)[C@@H]3C=CC(=O)[C@@]3(C)[C@@H](O)[C@H]12 | 4.7% (inactive) |
| C=C1C(=O)O[C@H]2C[C@@H](C)[C@@H]3C=CC(=O)[C@@]3(C)C[C@H]12 | 12.6% (inactive) |
| Cc1cccc(C)c1NC1=NCCCCS1 | -1.2% (inactive) |
| O=C1NC(=S)N(Cc2ccco2)C(=O)/C1=C\c1cccs1 | 21.3% (inactive) |
| O=[N+]([O-])c1ccc(N2CCNCC2)cc1NCc1ccco1 | -3.7% (inactive) |
| CCOC(=O)c1c(N)n(CCCOC(=O)c2ccco2)c2nc3ccccc3nc12 | 2.6% (inactive) |
